Assay results published in PubChem BioAssay (NCATS).
Several values for one entry are separate records, joined by “and”; a condition that tells them apart may be missing. Equal values may be shown once. Results filed as inconclusive are left out. Activity calls are given as the source filed them. Unless noted, the call rests on the fitted dose curve; in most records, active means well fitted curve in the direction sought with a large enough effect; inconclusive means small, poorly fitted or top-dose-only effect, or another doubt; inactive means no such curve, though single readings can be large; an effect the other way counts as inactive or inconclusive.

Tests used:
[1] = Cell Viability - Jurkat (AID 426;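 active means dose-dependent loss of cell ATP signal giving a full or clear fitted curve, ranked by lower potency value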; further: potency means the concentration at half of the fitted maximal effect); conditions: qHTS
Outline: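 qHTS, 1536-well; Jurkat E6-1, 5000 cells/well, complete medium; cpd 40 hr, 37 °C; CellTiter-Glo 20 min RT; luminescence. AC50 by Hill fit.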

[2] = Cell Viability - Hek293 (AID 427;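 active means compounds whose dose-response curve shows a full or clear partial loss of cell viability, called from curve shape rather than a numeric limit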;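 further: potency means the concentration at half of the fitted maximal effect; cells exposed to compound for 40 hours at 37 °C before reading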); conditions: qHTS
Outline: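 HEK293 cells in complete medium were exposed to compound for 40 hr at 37 °C, then cellular ATP was read by CellTiter-Glo luminescence. Data were normalized to DMSO (basal) and 100 uM tamoxifen (100% inhibition), and AC50 came from Hill fits.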

[3] = Cell Viability - SH-SY5Y (AID 544); conditions: SH-SY5Y neuroblastoma cell viability; viability change, negative = cytotoxic: at 92.2 µM (top of the series);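 further: 0% = DMSO alone and -100% = 100 µM tamoxifen; nearly all actives have a fitted effect of over 55% in size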
Outline: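 Luminescent ATP read-out (CellTiter-Glo) measures loss of viable SH-SY5Y neuroblastoma cells after 40 hr compound exposure at 37 °C. AC50 values derive from standard Hill modelling of qHTS concentration-response data.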

[4] = Cellular Toxicity (caspase-3) BJ (AID 658); conditions: BJ fibroblasts, luminescence; Potency: caspase-3 activation; series mostly up to 91.7 µM
Outline: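 Readout: Caspase-Glo 3/7 luminescence increase in BJ cells after 16 hr treatment at 37 °C. Staurosporine and tamoxifen served as positive controls; AC50 values came from Hill modelling of data normalized to DMSO and 10 uM staurosporine.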

[5] = Cellular Toxicity (caspase-3) MRC-5 (AID 659); conditions: MRC-5 cells, luminescence, normalized: DMSO 0%, 10 µM staurosporine 100%; series mostly up to 91.7 µM
Outline: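 Concentration-dependent caspase 3/7 activation is measured in human normal lung fibroblasts (MRC-5) following 16-hour treatment. AC50 values come from standard Hill-equation modeling of luminescence normalized to DMSO and 10 uM staurosporine.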

[6] = target: Cytochrome P450 3A4 (Homo sapiens) (UniProt P08684); experiment: qHTS Assay for Inhibitors and Substrates of Cytochrome P450 3A4 (AID 884); conditions: recombinant CYP3A4, Luciferin-PPXE luminescence; series mostly up to 57.1 µM; further: on the % scale 0 is the no-effect control and ±100 the full control effect; nearly all actives have a fitted effect of over 50% in size
Outline: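 20 nM human CYP3A4 with 25 uM Luciferin-PPXE (at KM) in 200 mM KPO4, preincubated 10 min with compound; NADPH regeneration started a 60 min RT reaction. Luciferin detected by luminescence, normalized to 57 uM ketoconazole as full inhibition.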

[7] = target: Vitamin D3 receptor (Homo sapiens) (UniProt P11473); experiment: qHTS assay for small molecule antagonists of vitamin D receptor signaling (AID 588541; calls by dose curve;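 further: receptor activated by calcitriol during compound treatment; on the % scale 0 is the no-effect control and ±100 the full control effect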); conditions: HEK293T VDR-UAS-bla, beta-lactamase ratio, antagonist mode; series mostly up to 76.7 µM
Outline: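 Antagonist-mode beta-lactamase reporter assay: HEK293T VDR-UAS-bla cells were exposed to titrated compound alongside 1-alpha,25-dihydroxyvitamin D3 at 3 nM final for 16 h. Values were normalized to the 50 nM agonist control and DMSO basal, with IC50 and efficacy from Hill equation fits.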

[8] = target: Vitamin D3 receptor (Homo sapiens) (UniProt P11473); experiment: qHTS assay for small molecule agonists of vitamin D receptor signaling (AID 588543; calls by dose curve;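 further: 0% = DMSO basal and 100% = reference agonist control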); conditions: HEK293T VDR-UAS-bla, beta-lactamase ratio, 16 h; series mostly up to 76.8 µM
Outline: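 β-lactamase reporter, VDR-UAS-bla HEK293T, agonist mode. Cells plated 5 h at 37 °C, compound titration 16 h at 37 °C, CCF4 dye 2 h RT, ratio 460/530 nm. Hill fit → EC50, efficacy vs 50 nM 1α,25-(OH)2D3.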

[9] = target: Thyroid hormone receptor beta (Homo sapiens) (UniProt P10828); experiment: qHTS assay for small molecule agonists of thyroid hormone receptor beta signaling (AID 588545; calls by dose curve); conditions: TR-UAS-bla GripTite HEK 293, beta-lactamase ratio, agonist mode, 18 h; series mostly up to 76.7 µM
Outline: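 Cells (2500/well) were seeded, incubated 4 hrs at 37 C, dosed with a compound series, incubated 18 hrs, loaded with CCF4 dye for 2 hrs at RT, then read for fluorescence. Data were scaled between DMSO (0%) and 10 nM T3 (100%).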

[10] = qHTS assay for small molecule activators of the p53 signaling pathway (AID 651743; active means well fitted activation curve with a large enough effect in the signal ratio, not every such curve was filed as active; the % refers to the signal ratio; further: % of control where 0% means no effect); conditions: HCT-116 p53RE-bla, beta-lactamase FRET ratio, 16 h; activation: hits give high values
Outline: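 Read-out is fluorescence intensity from the LiveBLAzer B/G FRET substrate, added for 2 hours at room temperature after HCT-116 p53RE-bla cells had been incubated with compounds for 16 hours at 37 C.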

[11] = qHTS assay for small molecule activators of the nuclear factor-kappa B (NF-kB) signaling pathway (AID 651749; active means well fitted activation curve with a large enough effect in the signal ratio; the % refers to the signal ratio; further: % of control where 0% means no effect); conditions: NF-kB-bla ME-180 cells, beta-lactamase FRET ratio, 16 h; hits give high values
Outline: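 Readout: beta-lactamase reporter driven by an NF-kB response element, detected fluorescently as loss of FRET. Cells were the ME-180 line, treated 16 hr at 37C with pin-transferred compound.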

[12] = qHTS assay for small molecule disruptors of the mitochondrial membrane potential - 1 hr assay (AID 651754; calls by dose curve; further: on the % scale 0 is the no-effect control and ±100 the full control effect; nearly all actives have a fitted effect of over 35% in size); conditions: series mostly up to 92.2 µM
Outline: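 HepG2, 2,000 cells/well, overnight attachment; cpd or DMSO 1 hr, 37C/5% CO2; Mito-MPS dye 30 min, 37C; fluorescence monomer (490/535) and aggregate (540/590).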

[13] = target: Tumor necrosis factor (Homo sapiens) (UniProt P01375); experiment: qHTS assay to identify small molecules that stimulate Tumor Necrosis Factor-alpha (TNF-alpha) secretion (AID 651757; active means well fitted curve in the direction sought with a large enough effect in the signal ratio; the % refers to the signal ratio; further: 0% is about no effect); conditions: Human cells, HTRF 665/615 ratio; series mostly up to 92.2 µM
Outline: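 Read-out is HTRF, a TR-FRET sandwich of cryptate- and XL665-labeled anti-TNF-alpha antibodies detecting cytokine secreted by THP-1 cells. Cells had been incubated with test compounds at 37 C for 17 hrs beforehand.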

[14] = target: Nuclear receptor ROR-gamma (Homo sapiens) (UniProt P51449); experiment: qHTS assay for small molecule antagonists of the retinoid-related orphan receptor gamma (ROR-gamma) signaling pathway (AID 651802); conditions: ROR-gamma antagonist cell reporter assay; series mostly up to 92.2 µM;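 further: luciferase reporter luminescence driven by ROR response element; on the % scale 0 is the no-effect control and ±100 the full control effect; nearly all actives have a fitted effect of over 60% in size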
Outline: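 CHO, TET-inducible ROR + RORE-LUC reporter, 1536-well qHTS. Compound pinned, doxycycline added, 16hr 37C/5% CO2. ONE-Glo, 30 min RT, luminescence; signal drop scored as antagonism.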

[15] = qHTS assay for small molecule antagonists of the retinoid-related orphan receptor gamma (ROR-gamma) signaling pathway - cell viability counter screen (AID 720652; active means well fitted curve in the direction sought with a large enough effect in the repeat runs; an effect the other way counts as inactive or inconclusive;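 further: compound exposure lasted 16 hr before ATP read; on the % scale 0 is the no-effect control and ±100 the full control effect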); conditions: RORgamma reporter cell line viability counter screen; series mostly up to 92.2 µM
Outline: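 Luminescence from CellTiter-Glo after 30 min at room temperature reported cellular ATP as the cytotoxicity measure. Cells were the CHO reporter line with doxycycline-induced ROR-gamma expression, exposed to compound for 16 hr at 37 C.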

[16] = qHTS assay for small molecule activators of the human pregnane X receptor (PXR) signaling pathway (AID 720659; call rule not given here; further: 0% is about no effect); conditions: DPX-2 HepG2 CYP3A4-luciferase, 24 h; series mostly up to 92.3 µM
[17] = Cell Viability - NIH 3T3 (AID 541); conditions: NIH 3T3 cell viability, qHTS; activity change, negative = cytotoxicity: at 92.2 µM (top of the series);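 further: plate controls were DMSO alone for no effect and tamoxifen positive control for full effect; nearly all actives have a fitted effect of over 25% in size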
Outline: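 Luminescent ATP signal (CellTiter-Glo) served as the viability read-out after NIH 3T3 cells were exposed to compounds over a concentration range for 40 hr at 37 °C. Hill-equation modelling of concentration-response data gave AC50.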

[18] = target: Glucocorticoid receptor (Homo sapiens) (UniProt P04150); experiment: qHTS assay for small molecule agonists of glucocorticoid receptor signaling (AID 588532; active means well fitted curve in the direction sought with a large enough effect in the signal ratio, with a control signal flat; the % refers to the signal ratio;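 further: 100% = dexamethasone at 0.1 µM and 0% = DMSO only wells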); conditions: HeLa MMTV-bla, beta-lactamase ratio, agonist, 18 h; hits give high values; percent of dexamethasone control, DMSO zero
Outline: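 Using MMTV-bla HeLa cells in medium with 1% stripped FBS and 25 mM HEPES, compounds were titrated and incubated overnight-length (18 h). Beta-lactamase cleavage of CCF4 was quantified by dual-emission fluorescence.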

[19] = target: Voltage-gated inwardly rectifying potassium channel KCNH2 (Homo sapiens) (UniProt Q12809); experiment: qHTS Assay for Small Molecule Inhibitors of the Human hERG Channel Activity (AID 588834); conditions: U2OS BacMam hERG, FluxOR thallium flux fluorescence; series mostly up to 92.2 µM;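 further: top concentration of the series differs between compounds; on the % scale 0 is the no-effect control and ±100 the full control effect; lower thallium flux fluorescence means stronger hERG block; nearly all actives have a fitted effect of over 50% in size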
Outline: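 Concentration-response qHTS measuring drop in thallium-sensitive dye signal. U2OS cells carrying BacMam hERG; compound exposure ~10 min, then stimulation buffer and 2 min read at 1 sec intervals.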

[20] = qHTS assay for small molecule agonists of the antioxidant response element (ARE) signaling pathway (AID 651741; active means well fitted activation curve with a large enough effect in the signal ratio; the % refers to the signal ratio; further: % of control where 0% means no effect); conditions: HepG2 ARE-bla reporter, beta-lactamase FRET ratio, 16 h; series mostly up to 96 µM
Outline: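 Quantitative HTS in HepG2 cells stably expressing an ARE-beta-lactamase reporter; 16 h compound exposure at 37 C, followed by 2 h room-temperature incubation with LiveBLAzer B/G FRET substrate and fluorescence measurement.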

Glucocorticoid receptor (Homo sapiens), sequence (P04150 whole entry, looked up): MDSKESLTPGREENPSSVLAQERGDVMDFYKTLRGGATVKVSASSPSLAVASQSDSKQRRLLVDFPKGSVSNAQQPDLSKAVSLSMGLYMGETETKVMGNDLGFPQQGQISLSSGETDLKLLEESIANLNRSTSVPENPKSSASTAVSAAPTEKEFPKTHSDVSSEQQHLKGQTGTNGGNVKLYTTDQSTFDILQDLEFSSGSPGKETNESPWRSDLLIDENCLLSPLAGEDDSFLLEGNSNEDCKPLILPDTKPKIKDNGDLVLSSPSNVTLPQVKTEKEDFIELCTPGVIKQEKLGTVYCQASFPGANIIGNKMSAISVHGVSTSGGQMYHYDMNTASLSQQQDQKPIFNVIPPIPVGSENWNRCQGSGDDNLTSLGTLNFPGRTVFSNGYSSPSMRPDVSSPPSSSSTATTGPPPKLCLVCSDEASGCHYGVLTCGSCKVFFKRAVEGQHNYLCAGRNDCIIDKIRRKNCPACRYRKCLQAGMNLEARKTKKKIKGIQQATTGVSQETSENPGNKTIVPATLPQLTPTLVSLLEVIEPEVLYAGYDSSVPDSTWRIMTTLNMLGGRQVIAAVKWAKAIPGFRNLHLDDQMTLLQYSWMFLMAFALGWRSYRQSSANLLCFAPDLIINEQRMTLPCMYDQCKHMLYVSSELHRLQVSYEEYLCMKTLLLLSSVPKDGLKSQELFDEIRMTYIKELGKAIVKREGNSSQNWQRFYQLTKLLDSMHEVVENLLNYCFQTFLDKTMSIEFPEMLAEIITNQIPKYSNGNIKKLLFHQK
Cytochrome P450 3A4 (Homo sapiens), sequence (P08684 whole entry, looked up): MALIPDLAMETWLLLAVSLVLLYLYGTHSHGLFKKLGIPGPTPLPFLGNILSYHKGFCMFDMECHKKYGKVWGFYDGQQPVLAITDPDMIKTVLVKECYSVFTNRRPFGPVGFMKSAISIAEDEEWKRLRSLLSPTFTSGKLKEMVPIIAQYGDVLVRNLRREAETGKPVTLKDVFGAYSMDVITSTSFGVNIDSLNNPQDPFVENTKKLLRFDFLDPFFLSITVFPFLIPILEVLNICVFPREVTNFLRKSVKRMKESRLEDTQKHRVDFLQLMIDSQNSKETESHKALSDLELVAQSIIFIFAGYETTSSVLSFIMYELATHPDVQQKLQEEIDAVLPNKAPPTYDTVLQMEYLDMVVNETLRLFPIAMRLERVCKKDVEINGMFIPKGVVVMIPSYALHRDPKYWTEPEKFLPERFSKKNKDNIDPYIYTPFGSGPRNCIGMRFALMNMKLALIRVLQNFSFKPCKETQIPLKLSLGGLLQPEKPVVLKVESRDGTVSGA
Nuclear receptor ROR-gamma (Homo sapiens), sequence (P51449 whole entry, looked up): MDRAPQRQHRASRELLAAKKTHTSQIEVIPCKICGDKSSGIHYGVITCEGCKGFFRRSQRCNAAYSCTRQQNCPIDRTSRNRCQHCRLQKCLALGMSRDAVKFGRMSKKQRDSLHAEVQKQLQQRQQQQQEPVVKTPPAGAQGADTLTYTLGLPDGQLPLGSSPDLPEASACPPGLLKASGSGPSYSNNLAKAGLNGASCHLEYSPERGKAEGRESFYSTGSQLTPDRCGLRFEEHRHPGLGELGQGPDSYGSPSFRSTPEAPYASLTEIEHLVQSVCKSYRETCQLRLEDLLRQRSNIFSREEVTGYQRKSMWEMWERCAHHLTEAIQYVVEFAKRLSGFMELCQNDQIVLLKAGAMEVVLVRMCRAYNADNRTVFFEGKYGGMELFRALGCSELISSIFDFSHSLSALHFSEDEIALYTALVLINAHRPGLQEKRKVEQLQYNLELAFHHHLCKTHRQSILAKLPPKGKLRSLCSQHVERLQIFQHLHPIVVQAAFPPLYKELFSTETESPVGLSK
Thyroid hormone receptor beta (Homo sapiens), sequence (P10828 whole entry, looked up): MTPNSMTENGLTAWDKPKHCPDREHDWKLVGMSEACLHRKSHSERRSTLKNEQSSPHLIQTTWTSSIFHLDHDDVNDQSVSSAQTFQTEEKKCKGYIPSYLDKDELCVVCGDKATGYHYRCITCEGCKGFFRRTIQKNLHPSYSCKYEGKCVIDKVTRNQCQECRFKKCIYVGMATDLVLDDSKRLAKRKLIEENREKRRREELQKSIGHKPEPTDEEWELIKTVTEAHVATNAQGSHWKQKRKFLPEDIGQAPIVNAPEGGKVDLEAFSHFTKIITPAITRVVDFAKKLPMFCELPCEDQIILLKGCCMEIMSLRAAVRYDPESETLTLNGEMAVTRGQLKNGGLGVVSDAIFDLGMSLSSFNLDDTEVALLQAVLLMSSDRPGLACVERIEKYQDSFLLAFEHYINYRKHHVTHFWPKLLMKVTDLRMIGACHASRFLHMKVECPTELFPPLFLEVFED
Vitamin D3 receptor (Homo sapiens), sequence (P11473 whole entry, looked up): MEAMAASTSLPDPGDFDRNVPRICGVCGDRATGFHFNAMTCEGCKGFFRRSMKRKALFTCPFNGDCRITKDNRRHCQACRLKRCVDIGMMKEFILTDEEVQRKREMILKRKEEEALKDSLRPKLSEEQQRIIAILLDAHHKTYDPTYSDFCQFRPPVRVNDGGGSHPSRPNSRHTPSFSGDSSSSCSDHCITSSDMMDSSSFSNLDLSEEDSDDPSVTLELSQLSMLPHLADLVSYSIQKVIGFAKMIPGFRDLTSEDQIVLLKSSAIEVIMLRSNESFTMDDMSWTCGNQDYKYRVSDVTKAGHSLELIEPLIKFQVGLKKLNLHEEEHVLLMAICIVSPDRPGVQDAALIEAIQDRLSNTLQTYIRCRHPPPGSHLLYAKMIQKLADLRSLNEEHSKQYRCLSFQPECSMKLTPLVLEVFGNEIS
Tumor necrosis factor (Homo sapiens), sequence (P01375 whole entry, looked up): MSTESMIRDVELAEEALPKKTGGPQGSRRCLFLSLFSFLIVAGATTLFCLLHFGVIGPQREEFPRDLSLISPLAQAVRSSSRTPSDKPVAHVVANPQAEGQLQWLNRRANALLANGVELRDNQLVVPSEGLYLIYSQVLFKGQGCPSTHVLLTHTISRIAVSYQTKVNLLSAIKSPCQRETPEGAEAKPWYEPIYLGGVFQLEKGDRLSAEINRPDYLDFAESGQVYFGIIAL
Voltage-gated inwardly rectifying potassium channel KCNH2 (Homo sapiens), sequence (Q12809 whole entry, looked up): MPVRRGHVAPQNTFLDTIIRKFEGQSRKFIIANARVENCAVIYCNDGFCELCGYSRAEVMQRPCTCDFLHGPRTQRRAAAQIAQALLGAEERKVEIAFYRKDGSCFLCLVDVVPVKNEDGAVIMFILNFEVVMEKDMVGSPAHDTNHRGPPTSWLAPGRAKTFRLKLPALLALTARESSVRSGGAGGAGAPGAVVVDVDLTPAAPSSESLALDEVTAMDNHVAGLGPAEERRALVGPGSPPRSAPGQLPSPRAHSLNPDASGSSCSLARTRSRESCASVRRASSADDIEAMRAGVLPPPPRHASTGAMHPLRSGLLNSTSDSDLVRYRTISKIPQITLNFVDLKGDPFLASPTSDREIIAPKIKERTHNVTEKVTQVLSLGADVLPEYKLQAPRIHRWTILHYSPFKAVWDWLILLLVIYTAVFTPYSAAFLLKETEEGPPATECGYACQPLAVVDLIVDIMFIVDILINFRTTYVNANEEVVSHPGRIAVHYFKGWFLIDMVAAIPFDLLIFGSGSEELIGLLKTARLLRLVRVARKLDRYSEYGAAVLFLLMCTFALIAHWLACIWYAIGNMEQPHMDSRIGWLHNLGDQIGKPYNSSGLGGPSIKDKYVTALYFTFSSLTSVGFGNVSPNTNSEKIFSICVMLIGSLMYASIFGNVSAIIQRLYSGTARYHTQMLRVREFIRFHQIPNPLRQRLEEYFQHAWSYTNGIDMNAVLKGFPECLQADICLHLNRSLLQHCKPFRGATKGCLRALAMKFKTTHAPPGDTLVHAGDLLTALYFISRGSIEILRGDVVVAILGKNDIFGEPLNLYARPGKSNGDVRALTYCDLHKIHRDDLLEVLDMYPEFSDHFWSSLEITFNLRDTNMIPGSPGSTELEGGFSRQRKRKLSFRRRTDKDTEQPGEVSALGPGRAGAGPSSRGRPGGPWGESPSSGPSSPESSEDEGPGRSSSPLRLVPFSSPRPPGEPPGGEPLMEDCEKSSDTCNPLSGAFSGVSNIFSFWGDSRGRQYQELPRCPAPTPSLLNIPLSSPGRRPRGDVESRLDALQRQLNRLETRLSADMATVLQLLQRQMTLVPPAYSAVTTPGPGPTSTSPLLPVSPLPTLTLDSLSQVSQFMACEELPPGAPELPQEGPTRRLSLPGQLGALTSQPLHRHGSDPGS

CCOC(=O)C1OC1c1ccccc1 (stereo not given)
inactive: Potency [1] > 92 µM | Potency [2] > 92 µM | Potency [3] | Potency [4] | outcome [5] | Potency [6] | Potency [7] | Potency [8] | Potency [9] | activation [10] 6.05% | activation [11] 0.437% | Potency [12] | Potency [13] | Potency [14] | Potency [15] | outcome [16]

c1ccc2ncccc2c1
inactive: Potency [1] > 92 µM | Potency [2] > 92 µM | activity change, negative = cytotoxicity [17] -0.00606% | Potency [3] | Potency [4] | activation [18] -12.1% | Potency [9] | Potency [19] | Potency [20] | activation [10] -4.75% | Potency [12] | Potency [13] | Potency [14] | Potency [15] | outcome [16]

CC(=O)OCc1ccc2c(c1)OCO2
inactive: Potency [1] > 92 µM | Potency [2] > 92 µM | Potency [3] | Potency [7] | Potency [8] | Potency [9] | Potency [19] | Potency [20] | activation [10] -2.61% | Potency [12] | Potency [13] | Potency [14] | Potency [15] | outcome [16]

OCC(CO)(CBr)CBr
inactive: Potency [1] > 92 µM | Potency [2] > 92 µM | Potency [3] | Potency [4] | Potency [6] | activation [18] -3.06% | Potency [9] | Potency [19] | Potency [20] | activation [11] -1.02% and -1.55% | Potency [12] | Potency [13] | Potency [14] | Potency [15] | outcome [16]

C1CCCNCC1
inactive: Potency [1] > 92 µM | Potency [2] > 92 µM | activity change, negative = cytotoxicity [17] -12.5% | Potency [3] | Potency [6] | activation [18] 8.29% | Potency [9] | Potency [19] | Potency [20] | Potency [13] | Potency [14] | Potency [15] | outcome [16]

Cc1ccc(C(=O)O)cc1[N+](=O)[O-]
inactive: Potency [1] > 92 µM | Potency [2] > 92 µM | activity change, negative = cytotoxicity [17] -13.4% | Potency [3] | Potency [4] | outcome [5] | Potency [6] | Potency [7] | Potency [8] | Potency [19] | activation [11] -1.02% | Potency [12] | Potency [13] | Potency [15] | outcome [16]

Brc1ccc(-c2ccccc2)cc1
inactive: Potency [1] > 92 µM | Potency [2] > 92 µM | activity change, negative = cytotoxicity [17] -9.21% | Potency [3] | Potency [4] | outcome [5] | activation [18] -2.59% | Potency [7] | Potency [8] | Potency [9] | Potency [20] | activation [10] -2.65% | activation [11] 2.79% | Potency [13] | Potency [14] | Potency [15] | outcome [16]
